From the supplement of paper PMC13380429

Test system: Vero E6 infected with SARS-CoV-2
Assay: inhibition of SARS-CoV-2 cytopathic effect; higher = more antiviral protection, active = above 15
Details: 48 h

Measured: inhibition of SARS-CoV-2 cytopathic effect

CN[C@H]1CN(c2ccc3c(=O)c(C(=O)O)cn(-c4nccs4)c3n2)C[C@@H]1OC [voreloxin]
inactive: 1 nM 0.95% | 8.33 nM -1.14% | 100 nM 2.62% | 833.33 nM -0.72% | 10000 nM 0.56%

c1ccc(-c2oc3ncnc(NC[C@@H]4CCCO4)c3c2-c2ccccc2)cc1
inactive: 1 nM 0.95% | 8.33 nM 0.57% | 100 nM 0% | 833.33 nM 0.71% | 10000 nM 1.78%

COc1cc(OC)cc(N(CCNC(C)C)c2ccc3ncc(-c4cnn(C)c4)nc3c2)c1 [erdafitinib]
inactive: 1 nM 1.71% | 8.33 nM -0.38% | 100 nM 0.68% | 833.33 nM -1.43% | 10000 nM 11.7%

CCCCCCCCCCC(O)C1C=CC2C(=O)N(c3ccccc3)C(=O)C2N1Nc1ccc([N+](=O)[O-])cc1 (stereo not given)
inactive: 1 nM 0.91% | 8.33 nM 0.89% | 100 nM 1.56% | 833.33 nM 4.49% | 10000 nM 8.83%

Nc1ccc([As](=O)(O)O)cc1 [arsanilic-acid]
inactive: 1 nM 0.07% | 8.33 nM 1.05% | 100 nM -1.33% | 833.33 nM -2.25% | 10000 nM -0.8%

CCCCOc1cc(C(=O)OCCN(CC)CC)ccc1N [oxybuprocaine]
inactive: 1 nM 0.54% | 8.33 nM 0.93% | 100 nM 5.2% | 833.33 nM 3.06% | 10000 nM -0.68%

CN(C)CC(c1ccc(O)cc1)C1(O)CCCCC1 (stereo not given) [desvenlafaxine]
inactive: 1 nM 1.5% | 8.33 nM 3.55% | 100 nM 4.53% | 833.33 nM 1.89% | 10000 nM 0.99%

C[C@]12N[C@H](Cc3ccccc31)c1ccccc12 [dizocilpine-(-)]
inactive: 1 nM 1.97% | 8.33 nM 1.82% | 100 nM 1.33% | 833.33 nM 1.1% | 10000 nM -0.44%

CN(C)CCCN1c2ccccc2Sc2ccc(Cl)cc21 [chlorpromazine]
inactive: 1 nM -0.39% | 8.33 nM 2.71% | 100 nM 1.5% | 833.33 nM 2.32% | 10000 nM 7.04%

O=C(O)c1ccc(-n2nc(-c3ccccc3O)nc2-c2ccccc2O)cc1 [deferasirox]
inactive: 1 nM -0.67% | 8.33 nM -4.22% | 100 nM -1.32% | 833.33 nM -1.58% | 10000 nM 0.43%

COc1cccc(-c2cc(=O)c3ccccc3o2)c1N
inactive: 1 nM 1.12% | 8.33 nM -3.81% | 100 nM -0.32% | 833.33 nM -3.58% | 10000 nM -5.22%

CCOc1cccc(NC(=O)c2ccc(N3CCCC3)c(C(F)(F)F)c2)c1
inactive: 1 nM 0.59% | 8.33 nM -0.15% | 100 nM -0.42% | 833.33 nM -1.65% | 10000 nM -2.63%

CC(=O)Nc1ccc(NC(=S)NC(=O)c2ccc(C(C)(C)C)cc2)cc1 [tenovin-1]
inactive: 1 nM -0.23% | 8.33 nM 0.85% | 100 nM 1.6% | 833.33 nM -7.1% | 10000 nM -8.92%

COc1ccc(CC2NCCc3cc(OC)c(OC)cc32)cc1OC (stereo not given) [tetrahydropapaverine]
inactive: 1 nM 1.62% | 8.33 nM 0.89% | 100 nM -0.93% | 833.33 nM -3.46% | 10000 nM -3.09%

CN1CCC(NC(=O)c2cc(-c3c(O)cc(O)cc3Oc3ccc([N+](=O)[O-])cc3)on2)CC1
inactive: 1 nM 0.32% | 8.33 nM 0.21% | 100 nM 3.95% | 833.33 nM -1.5% | 10000 nM -5.98%

CCC[C@@H](NC(=O)N1C(=O)C(CC)(CC)[C@@H]1Oc1ccc(C(=O)N2CCN(C)CC2)cc1)c1ccc2c(c1)OCO2
inactive: 1 nM 1.03% | 8.33 nM 1.44% | 100 nM -0.09% | 833.33 nM 1.96% | 10000 nM -6.67%

CN1C(=O)CN=C(c2ccccc2)c2cc(Cl)ccc21 [diazepam]
inactive: 1 nM -0.19% | 8.33 nM 0.35% | 100 nM 1.99% | 833.33 nM 0.56% | 10000 nM 0.22%

NC(=O)c1ccc(N(C(N)=O)c2c(F)cccc2F)nc1-c1ccc(F)cc1F
inactive: 1 nM -0.41% | 8.33 nM -1.25% | 100 nM -4.38% | 833.33 nM -0.33% | 10000 nM -1.52%

Cc1c(N)nc([C@H](CC(N)=O)NC[C@H](N)C(N)=O)nc1C(=O)N[C@H](C(=O)N[C@H](C)[C@@H](O)[C@H](C)C(=O)N[C@H](C(=O)NCCc1nc(-c2nc(C(=O)NCCCNCCCCN)cs2)cs1)[C@@H](C)O)[C@@H](O[C@@H]1O[C@@H](CO)[C@@H](O)[C@H](O)[C@@H]1O[C@@H]1O[C@H](CO)[C@@H](O)[C@H](OC(N)=O)[C@@H]1O)c1cnc[nH]1 [bleomycetin]
inactive: 1 nM 5.02% | 8.33 nM -0.49% | 100 nM -7.1% | 833.33 nM -8.93% | 10000 nM -22.7%
